Source: PubChem BioAssay (NCATS)
A number with no mark means an inactive call. Active and inactive are the calls of the source. Calls come from the whole dose curve.

Each compound was assayed against Tumor susceptibility gene 101 protein (Homo sapiens) (UniProt Q99816) (assay: qHTS Validation Assay for Iinhibitors of HIV-1 Budding by Blocking the Interaction of PTAP/TSG101 (AID 485342; note: 0% is about no effect)). Settings: TSG101-PTAP binding, fluorescence polarization, 4-point titration; series mostly up to 115 µM; fluorescence change: at the top concentration.
Chain of Tumor susceptibility gene 101 protein (Homo sapiens) (Q99816 whole entry, looked up): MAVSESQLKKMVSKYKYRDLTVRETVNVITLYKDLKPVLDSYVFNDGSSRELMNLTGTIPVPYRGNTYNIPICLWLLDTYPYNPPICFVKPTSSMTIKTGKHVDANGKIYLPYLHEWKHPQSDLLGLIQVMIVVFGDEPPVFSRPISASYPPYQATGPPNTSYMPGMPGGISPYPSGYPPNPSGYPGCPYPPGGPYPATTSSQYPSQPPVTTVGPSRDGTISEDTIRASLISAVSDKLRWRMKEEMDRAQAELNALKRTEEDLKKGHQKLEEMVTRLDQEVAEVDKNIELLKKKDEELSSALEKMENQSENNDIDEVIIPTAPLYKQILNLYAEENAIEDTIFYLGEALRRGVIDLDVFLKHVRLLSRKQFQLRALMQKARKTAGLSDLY
Text: NIH Molecular Libraries Probe Production Network [MLPCN]
NIH Chemical Genomics Center [NCGC]
PI Name: Dr. Eric Freed, NCI
Stages of the HIV-1 replication cycle, specifically virus assembly and release, provide underexploited targets for the development of novel antiviral inhibitors. The late stages of HIV-1 replication are mediated by the Gag precursor protein, Pr55Gag. Expression of Pr55Gag is both necessary and sufficient for the production of virus-like particles from Gag-expressing cells. The Gag protein hijacks key host proteins involved in endocytic machinery of the host cell to promote endosomal processing and viral budding. The budding process requires a direct interaction between a […] (PTAP) motif in the p6 domain of Gag and the cellular endosomal sorting protein known as Tsg101. In this way, the Gag PTAP motif promotes the host cells to recruit viral particles to the plasma membrane where the new viral particles are released, effectively turning the host cells into viral factories. A fluorescence anisotropy assay has been developed to quantitatively measure the PTAP-Tsg101 interaction which can be used to screen for inhibitors of this interaction.
NCGC Assay Protocol Summary:
Two uL of the Tsg101 binding domain in buffer (10 mM HEPES pH 7.5; 0.15 M NaCl, 0.01% Tween 20; 3 mM EDTA;0.1 mM TCEP) was dispensed into Greiner black MB 1536-well plates (final concentration 10 uM). Then, 23 nL of compounds or DMSO were delivered to each well using a pin tool. Finally, 2 uL of a FITC-labeled peptide containing the PTAP motif (1) in the same buffer was dispensed (50 nM final concentration) and the binding was allowed to proceed for 20 min. at r.t. Fluorescent polarization was determined using FITC excitation and polarized emission filters on a Perkin Elmer Viewlux.
Keywords: Tsg101, PTAP, Gag, HIV, fluorescent polarization, MLSMR, MLPCN, NIH Roadmap, qHTS, NCGC

Row | SMILES | fluorescence change | outcome
1 | CCCCCCCC/C=C\CCCCCCCC(=O)NCCO | -22.4% | 
2 | CNCC[C@H](Oc1ccc(C(F)(F)F)cc1)c1ccccc1 | 1.56% | 
3 | CC(C)Cc1ccc([C@H](C)C(=O)O)cc1 | 0.0844% | 
4 | COc1cc2nc(N3CCN(C(=O)OCc4ccccc4)C(C(=O)NC(C)(C)C)C3)nc(N)c2cc1OC (stereo not given) | 0.0631% | 
5 | O=C(O)CC1CC(c2ccccc2)=NO1 (stereo not given) | 1.97% | 
6 | Nc1ncnc2c1ncn2[C@@H]1O[C@H](COP(=O)(O)CP(=O)(O)OP(=O)(O)O)[C@@H](O)[C@H]1O | -0.448% | 
7 | C[N+]1(C)CCC(OC(=O)C(c2ccccc2)c2ccccc2)CC1 | 5.3% | 
8 | Cc1cc(NC2CCCCC2)nc(-n2nc(C)cc2C)n1 | -10.8% | 
9 | CCCC1(C)C(C#N)(C#N)C1(C#N)C#N | 5.8% | 
10 | O=C1NC(=O)/C(=C/c2ccc3nccnc3c2)S1 | -8.26% | 
11 | N=C(N)SCCc1ccc(CCSC(=N)N)cc1 | 3.52% | 
12 | COc1ccccc1CNCCCCCCNCCCCCCCCNCCCCCCNCc1ccccc1OC | 0.82% | 
13 | CC(C)(C)c1ccc(S(=O)(=O)/C=C/C#N)cc1 | 2.12% | 
14 | NO | 0.691% | 
15 | CC1OC1P(=O)(O)O (stereo not given) | 5.65% | 
16 | CCCCCCCCCCCCCCCC(=O)NCC(COP(=O)([O-])OCC[N+](C)(C)C)OCC (stereo not given) | 0.265% | 
17 | NCCCS(=O)(=O)O | -0.706% | 
18 | Cn1ncc(S(=O)(=O)Cc2ccccc2)c(Br)c1=O | -6.26% | 
19 | CCN(CC)c1ncnc2c1ncn2[C@@H]1O[C@H](COP(=O)(O)OP(=O)(O)C(Br)(Br)P(=O)(O)O)[C@@H](O)[C@H]1O | -1.19% | 
20 | Oc1cc(O)cc(/C=C/c2ccc(O)c(O)c2)c1 | -4.18% | 

Row | SMILES | fluorescence change | outcome
21 | Nc1nc(SCc2ccc([N+](=O)[O-])cc2)c2ncn([C@@H]3O[C@H](CO)[C@@H](O)[C@H]3O)c2n1 | 1.3% | 
22 | COc1ccccc1N1CCN(CCCCNS(=O)(=O)c2cccc3c(N(C)C)cccc23)CC1 | 0.255% | 
23 | CN1CCc2cccc3c2C1Cc1ccc(O)c(O)c1-3 (stereo not given) | 4.35% | 
24 | O=C(/C=C/c1ccc(O)cc1)c1ccc(O)cc1O | 2.07% | 
25 | COC(=O)c1c(C)[nH]c(C)c1C(=O)c1ccccc1Cc1ccccc1 | -3.48% | 
26 | CCCN(CC1CC1)c1nc(C)nc(Nc2c(Cl)cc(Cl)cc2Cl)c1Cl | -4.94% | 
27 | CSc1ccccc1N1CCN(CCCCCC(=O)NC2CCCc3ccccc32)CC1 (stereo not given) | -11.2% | 
28 | O=c1[nH]c2cc([N+](=O)[O-])c([N+](=O)[O-])cc2[nH]c1=O | 4.25% | 
29 | Cc1ccc(C(=O)O[C@H](C(=O)O)[C@@H](OC(=O)c2ccc(C)cc2)C(=O)O)cc1 (tested in a mixture with another compound) | -6.05% | 
30 | O=C(O)CC1CCCc2ccccc2C1O (stereo not given) | 2.16% | 
31 | O=C(O)[C@@H]1C[C@H](C(=O)O)N1 | -5.17% | 
32 | NCCNC(=O)c1ncsc1-c1cccc(F)c1 | 3.76% | 
33 | Cc1cc(NC(=O)Nc2ccc3c(ccn3C)c2)sn1 | -11.1% | 
34 | O=C1NC(O)=NC1(c1ccccc1)c1ccccc1 | -0.931% | 
35 | C[N+]1(C)C2CC(OC(=O)[C@H](CO)c3ccccc3)CC1C1OC12 (stereo not given in full) |  | inactive
36 | O=C(O)CCCC[C@@H]1CCSS1 | -0.554% | 
37 | OC[C@H]1O[C@@H](n2cnc3c(NC4CCCC4)ncnc32)[C@H](O)[C@@H]1O | 1.84% | 
38 | CC(=O)N[C@H](C(=O)O)C(C)(C)SN=O | -0.656% | 
39 | N#C/C(=C\c1ccc(O)c(O)c1)C(=O)NCCCc1ccccc1 | -2.23% | 
40 | Nc1ncnc2c1c(I)cn2[C@@H]1C[C@H](N)[C@@H](O)[C@H]1O | -0.689% | 
